In all, about 69,000 compounds went through this assay and about 8,600 (12%) showed an effect of 50% or more. The sample as a whole holds a higher share of strong results than the screen did.
test system: Plasmodium berghei; test: Screen against P. berghei liver stage (PbLuc), transformed with Luciferase, at 10uM; type: functional, HepG2; conditions: tested at 10 uM

With `CS(=O)(=O)c1cc(Cl)cnc1C1CCN(C(=O)C2CC2)CC1` as the compound, how does the INHIBITION read?
Its INHIBITION is 15.49%.

With `O=C(Nc1nnc(N2CCCCC2)[nH]1)c1cccs1` as the compound, how does the INHIBITION read?
The INHIBITION was -20.6%.

With `Cn1cc(Cl)cc1C(=O)N1CCCN(Cc2ccccc2)CC1` as the compound, how does the INHIBITION read?
The INHIBITION was 16.97%.

How did the INHIBITION turn out when `Cc1nnc(NCC2(c3ccccc3)CC2)c(C#N)c1C` was run?
The INHIBITION was 9.48%.

How did the INHIBITION turn out when `CC(C)NC(=O)N1CC[C@@H]2[C@@H]1CC(=O)N2Cc1cccnc1` was run?
The INHIBITION was 6.27%.

`Cc1ccc(CN2CC[C@H]3[C@H]2CCN3S(=O)(=O)C2CC2)cc1` was tested. Which INHIBITION did it give?
Its INHIBITION is 8.85%.

`COc1cccc(OCCNCc2ccccc2)c1` was tested. Which INHIBITION did it give?
Its INHIBITION is 51.5%.

Which INHIBITION does the source give for `COc1c(C2CCCN2C(=O)c2c(C)noc2C(C)C)c(C)nn1C` (stereo not given) here?
The INHIBITION was 35.9%.

Which INHIBITION does the source give for `c1cncc(C2=NOC3(CCN(Cc4c[nH]c5ccccc45)CC3)C2)c1` here?
The INHIBITION was 44.1%.

With `Cc1cnc(C(=O)NC(COCC(C)C)c2ccco2)cn1` (stereo not given) as the compound, how does the INHIBITION read?
The INHIBITION was 36.1%.

`Cc1ccc(C(=O)N2CCN(Cc3ccsc3)CC2)n1C` was tested. Which INHIBITION did it give?
The INHIBITION was 9.32%.

`Cc1nn(C)c(Cl)c1CNCc1cccnc1N1CCOCC1` was tested. Which INHIBITION did it give?
Its INHIBITION is 41.8%.

Which INHIBITION does the source give for `CCOc1ccc(NC(=O)N2CCNC(=O)C2)c(C(F)(F)F)c1` here?
Its INHIBITION is 40.2%.

`O=C1NCCCC12CCN(Cc1ccc(-c3ccccc3)s1)C2` (stereo not given) was tested. Which INHIBITION did it give?
Its INHIBITION is 21.2%.

For `Cn1ncc(NC(=O)c2noc3c2CCCC3)c1C(N)=O`, which INHIBITION is on record?
The INHIBITION was 2.6%.

For `C=C(C)CN1CCC(NC(=O)Nc2ccc(F)c(C(=O)NC)c2)CC1`, which INHIBITION is on record?
Its INHIBITION is 52.6%.

With `Cc1cnccc1N1CCN(c2nccc(CCC(F)(F)F)n2)CC1` as the compound, how does the INHIBITION read?
The INHIBITION was 83.2%.

`CC1(C)CN(CCC(=O)NCc2cccc(Cl)c2)CC[C@]1(C)O` was tested. Which INHIBITION did it give?
The INHIBITION was 24.2%.

`CCCC(=O)N1CCC(c2cc3n(n2)[C@@H](C(F)(F)F)C[C@@H](C)N3)CC1` was tested. Which INHIBITION did it give?
The INHIBITION was 36.4%.

`Cc1ccc(CN2CCC3(CC2)C(=O)NCCN3CC2CC2)o1` was tested. Which INHIBITION did it give?
Its INHIBITION is 89.3%.

For `O=C1COC2(CCN(c3ncccn3)CC2)CN1c1ccsc1`, which INHIBITION is on record?
Its INHIBITION is 26.5%.

For `CCn1[nH]c(C)c2c(C(F)(F)C(F)(F)F)cc(=O)nc1-2`, which INHIBITION is on record?
The INHIBITION was 50.5%.

For `COc1ccc(Br)cc1S(=O)(=O)N(C)Cc1ccc(N(C)C)cc1`, which INHIBITION is on record?
Its INHIBITION is 5.76%.

`COc1ncccc1CNC(=O)c1ccc(C)[nH]c1=O` was tested. Which INHIBITION did it give?
Its INHIBITION is 20.5%.

`CNCC1CCC(c2cc(CN(C)S(=O)(=O)N(C)C)n(C)n2)CC1` (stereo not given) was tested. Which INHIBITION did it give?
The INHIBITION was 44.3%.

`NCC1CCC2(CCN(C(=O)c3ccccn3)CC2)CO1` (stereo not given) was tested. Which INHIBITION did it give?
The INHIBITION was 38.5%.

`CN1CCC(C)(CN(C)Cc2ccc(CCC(C)(C)O)cc2)C1` (stereo not given) was tested. Which INHIBITION did it give?
The INHIBITION was 32.4%.

For `CCN(CC)C(=O)c1ccc(Cl)c(NC(=O)c2csnn2)c1`, which INHIBITION is on record?
Its INHIBITION is 28.5%.

For `CNc1nc(CNC(=O)Nc2cccc(C(C)OC)c2)cs1` (stereo not given), which INHIBITION is on record?
The INHIBITION was 13.957%.

For `CS(=O)(=O)N1CCCn2nc(CNc3cc(C#N)ccn3)cc2C1`, which INHIBITION is on record?
Its INHIBITION is 23%.

With `O=C(Cn1cc(-n2cccc2)cn1)NCC(F)(F)F` as the compound, how does the INHIBITION read?
The INHIBITION was 6.83%.

How did the INHIBITION turn out when `CCOc1cccc(C(=O)N2CCC3(CC2)[C@H](O)C[C@@H]3OC)c1` was run?
The INHIBITION was -55.1%.

`CCc1[nH]c2c(CNc3cncc(C(=O)OC)n3)cc(C)cc2c1C` was tested. Which INHIBITION did it give?
The INHIBITION was 45%.

For `CN1CCCCC1C(=O)N1CCN(c2ccccc2C#N)CC1` (stereo not given), which INHIBITION is on record?
Its INHIBITION is 39.6%.

How did the INHIBITION turn out when `CNc1ncc(CN(C)c2nc(C3CCCC3)nc3c2cnn3C)cn1` was run?
The INHIBITION was 24.7%.

How did the INHIBITION turn out when `Cc1nc(C(=O)N2CCCCC2)nn1-c1ccccc1Cl` was run?
The INHIBITION was 4.52%.

`CCc1nc(CN2CCOC(Cn3nc(C)cc3C)C2)no1` (stereo not given) was tested. Which INHIBITION did it give?
Its INHIBITION is -0.219%.

Which INHIBITION does the source give for `Cc1cccc(CN2Cc3[nH]nc(COc4cccnc4)c3C2)n1` here?
The INHIBITION was 34.9%.

`Cc1nc(C)c(C(=O)N2CCc3nc4c(C)csc4c(=O)n3CC2)s1` was tested. Which INHIBITION did it give?
Its INHIBITION is 39.7%.

How did the INHIBITION turn out when `Cc1ccc2c(n1)N(CCN(C)C)CCN(C(=O)c1ccoc1)C2` was run?
Its INHIBITION is 48.6%.

`CC(C)CCCNC(=O)Nc1ccc(Cl)c(C(N)=O)c1` was tested. Which INHIBITION did it give?
The INHIBITION was -57.4%.

For `CC(C)C1CN(S(=O)(=O)N2CCCC2)CCCN1Cc1ccc(F)cc1` (stereo not given), which INHIBITION is on record?
The INHIBITION was 65.3%.

With `CCC(NC1CCCC1)c1ccc(S(C)(=O)=O)cc1` (stereo not given) as the compound, how does the INHIBITION read?
The INHIBITION was 22.1%.

With `O=C1O[C@@H]2CN(c3ccc(Cl)cn3)C[C@@H]2N1CCc1ccc(F)cc1` as the compound, how does the INHIBITION read?
The INHIBITION was -2.04%.

How did the INHIBITION turn out when `CCc1nnc(CN2CCC(c3nc4cc(Cl)ccc4o3)CC2)o1` was run?
The INHIBITION was 33.8%.

For `NC(=O)NC(=O)CCSCc1coc(-c2cccc(Cl)c2)n1`, which INHIBITION is on record?
The INHIBITION was 5.91%.

With `CC(C)CCc1n[nH]c(C(=O)O)c1Br` as the compound, how does the INHIBITION read?
Its INHIBITION is 11.7%.

With `Cc1cnn(C2CCCN(C(=O)CCCn3ccnc3C)C2)c1` (stereo not given) as the compound, how does the INHIBITION read?
The INHIBITION was 9.54%.

With `Cc1ncnc2c1CCN(C(=O)c1ccnnc1)CC2` as the compound, how does the INHIBITION read?
Its INHIBITION is 60.1%.

Which INHIBITION does the source give for `Cc1cc(-c2cnc(N(C)C)nc2C2CCCCN2C(=O)C2CC2)on1` (stereo not given) here?
The INHIBITION was -11.59%.

With `Cc1ccc(C(=O)N2CCC3(CC2)COCCN(S(C)(=O)=O)C3)cc1C` as the compound, how does the INHIBITION read?
The INHIBITION was -4.88%.

`CC(C)NC(=O)C1CN(C(=O)N(C)C)CC12CCOCC2` (stereo not given) was tested. Which INHIBITION did it give?
The INHIBITION was 89.2%.

Which INHIBITION does the source give for `CS(=O)(=O)N1C[C@H]2CC[C@@H](C1)N(C(=O)Cn1ccc3ccccc31)C2` here?
Its INHIBITION is -7.98%.

With `COCCNc1c(-c2ccc(Cl)cc2)c(=O)c1=O` as the compound, how does the INHIBITION read?
Its INHIBITION is 24.5%.

For `O=C(O)c1ccc2c(CN3CCCC3)c[nH]c2c1`, which INHIBITION is on record?
Its INHIBITION is 42.3%.

Source: ChEMBL document CHEMBL4513216, “Probing the Open Global Health Chemical Diversity Library for Multistage-Active Starting Points for Next-Generation Antimalarials” (ACS Infect Dis, 2020)
